Experimental findings from PubChem BioAssay are described below.

Neurogenic locus notch homolog protein 3 (Homo sapiens), sequence (Q9UM47 whole entry, looked up): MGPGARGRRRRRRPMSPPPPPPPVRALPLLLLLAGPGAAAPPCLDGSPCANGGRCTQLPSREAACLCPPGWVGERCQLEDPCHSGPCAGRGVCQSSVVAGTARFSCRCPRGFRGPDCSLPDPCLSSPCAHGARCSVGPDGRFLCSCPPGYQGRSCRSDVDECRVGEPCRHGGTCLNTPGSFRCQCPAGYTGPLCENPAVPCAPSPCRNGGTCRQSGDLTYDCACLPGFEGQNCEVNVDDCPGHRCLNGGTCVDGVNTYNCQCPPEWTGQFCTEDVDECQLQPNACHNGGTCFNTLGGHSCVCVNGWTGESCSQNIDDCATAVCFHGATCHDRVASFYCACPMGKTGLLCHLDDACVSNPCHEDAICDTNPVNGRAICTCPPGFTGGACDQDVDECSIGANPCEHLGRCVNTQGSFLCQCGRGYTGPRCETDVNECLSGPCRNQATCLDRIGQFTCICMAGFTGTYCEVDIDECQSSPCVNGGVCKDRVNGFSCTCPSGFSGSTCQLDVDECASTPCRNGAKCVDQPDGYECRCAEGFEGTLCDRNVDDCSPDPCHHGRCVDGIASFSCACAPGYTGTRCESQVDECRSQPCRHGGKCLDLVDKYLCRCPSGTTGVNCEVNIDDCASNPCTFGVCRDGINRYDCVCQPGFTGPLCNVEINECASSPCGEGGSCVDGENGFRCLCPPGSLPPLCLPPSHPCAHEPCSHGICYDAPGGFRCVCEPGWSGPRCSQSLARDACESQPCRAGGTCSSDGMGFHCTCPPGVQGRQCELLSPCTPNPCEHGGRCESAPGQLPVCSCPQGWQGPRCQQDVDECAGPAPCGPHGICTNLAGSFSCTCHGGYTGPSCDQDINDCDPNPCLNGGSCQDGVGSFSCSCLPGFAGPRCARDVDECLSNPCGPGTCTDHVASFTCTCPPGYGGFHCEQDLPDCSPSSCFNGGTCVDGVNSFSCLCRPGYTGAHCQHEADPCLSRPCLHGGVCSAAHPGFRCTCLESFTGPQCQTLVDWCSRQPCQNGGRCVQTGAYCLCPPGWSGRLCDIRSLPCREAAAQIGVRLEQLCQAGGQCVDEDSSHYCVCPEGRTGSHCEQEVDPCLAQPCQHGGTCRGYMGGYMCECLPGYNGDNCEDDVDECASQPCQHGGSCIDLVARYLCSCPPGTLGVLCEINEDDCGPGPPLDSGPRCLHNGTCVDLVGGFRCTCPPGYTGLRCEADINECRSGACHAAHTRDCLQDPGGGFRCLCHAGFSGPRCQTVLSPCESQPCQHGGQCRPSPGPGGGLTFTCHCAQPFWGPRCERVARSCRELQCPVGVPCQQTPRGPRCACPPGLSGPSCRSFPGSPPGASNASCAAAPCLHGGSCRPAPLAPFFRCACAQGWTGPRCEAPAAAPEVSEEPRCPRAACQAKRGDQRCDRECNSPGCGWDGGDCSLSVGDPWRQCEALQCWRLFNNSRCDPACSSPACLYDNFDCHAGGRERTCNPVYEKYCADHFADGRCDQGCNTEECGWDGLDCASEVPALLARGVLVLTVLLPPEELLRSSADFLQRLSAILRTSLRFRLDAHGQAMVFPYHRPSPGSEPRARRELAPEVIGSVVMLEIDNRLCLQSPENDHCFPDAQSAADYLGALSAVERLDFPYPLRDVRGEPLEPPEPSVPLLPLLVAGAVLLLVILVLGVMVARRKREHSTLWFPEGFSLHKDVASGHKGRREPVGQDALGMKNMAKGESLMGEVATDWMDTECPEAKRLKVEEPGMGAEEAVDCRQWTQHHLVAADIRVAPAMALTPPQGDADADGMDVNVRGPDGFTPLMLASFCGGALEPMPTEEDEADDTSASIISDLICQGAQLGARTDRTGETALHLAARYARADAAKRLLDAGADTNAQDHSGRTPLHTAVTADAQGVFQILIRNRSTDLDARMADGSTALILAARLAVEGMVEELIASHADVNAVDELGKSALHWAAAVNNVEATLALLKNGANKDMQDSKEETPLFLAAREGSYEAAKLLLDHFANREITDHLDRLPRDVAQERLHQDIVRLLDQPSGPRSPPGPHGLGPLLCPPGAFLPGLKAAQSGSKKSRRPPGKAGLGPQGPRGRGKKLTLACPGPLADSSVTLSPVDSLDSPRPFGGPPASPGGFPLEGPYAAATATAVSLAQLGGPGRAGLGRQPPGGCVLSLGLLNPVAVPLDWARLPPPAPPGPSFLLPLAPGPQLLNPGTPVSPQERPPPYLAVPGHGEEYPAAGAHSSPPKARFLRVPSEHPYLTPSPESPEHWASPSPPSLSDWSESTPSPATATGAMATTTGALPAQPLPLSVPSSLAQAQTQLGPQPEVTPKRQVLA

The assay has as its target Neurogenic locus notch homolog protein 3 (Homo sapiens) (UniProt Q9UM47). The assay is described as follows: NOTCH3 binders on small-molecule microarray, primary screen, biochemical, 635/667 nm fluorescence (AID 1096). As to conditions: NOTCH3 binding, 635 nm fluorescence, higher = more signal.
Molecule `CCc1oc(CC[C@@H](CO)NC(=O)NCCn2cc(C3(O)CCCCC3)nn2)c(C(=O)OC)c1C(=O)OC` registered a composite z-score of 0.939.
For `O=C1C2C=CC(C(O)c3c(F)cccc3Cl)N(Nc3ccccc3)C2C(=O)N1c1ccccc1` (stereo not given) the value was 1.04.
To `COc1ccc(C(=O)Nc2ccc(CN3C(=O)[C@@]4(O[C@@H](CCO)[C@H]([Si](C)(C)c5ccc(OC)cc5)[C@H]4C)c4ccccc43)cc2)cc1` belongs 1.08; to `CC(C)c1ccc(NN2C(C(O)c3cc(C(F)(F)F)cc(C(F)(F)F)c3)C=CC3C(=O)N(c4ccccc4)C(=O)C32)cc1` (stereo not given), 0.245; to `CC(=O)NCCCC[C@@H]1NC(=O)[C@@H]2C[C@H](C(=O)NCCCCCCNC(=O)CS)[C@H](c3cccc(OCCO)c3)N2C1=O`, 0.249.
The molecule `O=C1c2ccccc2[C@@]2(Cc3ccccc3N(CCN3CCOCC3)C2=O)[C@H](c2ccc(CO)cc2)N1Cc1ccccc1` had a composite z-score of -0.038.
As for `CCCCCN1CC=CC23O[C@@H]4/C=C\CCCOC(=O)C4[C@H]2C(=O)N(C(CO)C(C)C)[C@@H]3C1=O` (stereo not given in full), the composite z-score was 0.243.
For `CN1C(=O)[C@]2(Cc3ccccc3)N=C(c3ccc(OCCCO)cc3)O[C@@H]2c2ccccc21` the value was 0.845.
For `COc1ccc(CCNC(=O)[C@@H]2c3ccccc3C(=O)N(C3Cc4ccccc4C3)[C@H]2c2ccc(CO)cc2)cc1` the value was -0.145; for `COc1cc2c(cc1OC)CN(C(=O)[C@H]1[C@@H]3C(=O)O[C@@H](c4ccccc4)[C@@H](c4ccccc4)N3[C@@H](c3ccc(O)cc3)[C@]13C(=O)Nc1ccc(C#CC4=CCCCC4)cc13)CC2`, 0.913.
With `CCCC=C(CCC)[C@@H](NS(=O)(=O)c1cccs1)c1ccc(C(=O)OC)cc1`, the composite z-score is 0.882.
For `C[C@@]1([C@@H](NC(=O)c2ccccc2)c2ccc(-c3ccccc3)cc2)C[C@H]1C1CCCCC1` the value was -1.42; for `C=CCC(OC(C)=O)[C@@H]1[C@@H](N(Cc2ccc(-c3cccc(C(F)(F)F)c3)o2)C(=O)Cc2ccc(F)cc2)c2cc(OCCCO)ccc2N1C(=O)Cc1ccc(OC)cc1` (stereo not given in full), -1.08; for `COC(=O)c1c(CC[C@@H](CO)NC(=O)N[C@@H](C)Cn2cc(C3(O)CCCCC3)nn2)oc(C(C)=O)c1C(=O)OC`, 1.05.
For `C=CCC(OC(C)=O)[C@@H]1[C@@H](N(Cc2ccc(-c3cccc(C(F)(F)F)c3)o2)C(=O)c2ccc(-c3ccccc3)cc2)c2cc(OCCCO)ccc2N1C(=O)c1ccc(-c2ccccc2)cc1` (stereo not given in full) the value was -0.147.
`COCCOC(=O)N1C(=O)[C@@]2(c3cc(C#Cc4ccc(OC)cc4)ccc31)[C@H](C(N)=O)[C@H]1C(=O)O[C@H](c3ccccc3)[C@H](c3ccccc3)N1[C@@H]2c1ccccc1OCCO` returned a composite z-score of 1.08.
Regarding `CCN(CC)c1ccc(N2CC=CC34O[C@@H]5/C=C\CCCOC(=O)C5[C@H]3C(=O)N(CCO)[C@@H]4C2=O)cc1` (stereo not given in full), the composite z-score was -0.162.
To `CC(C)N1C(=O)[C@@]2(Cc3ccccc31)c1ccccc1C(=O)N(C1CCCCC1)[C@H]2c1ccc(CO)cc1` belongs 0.79; to `CN(C)C(=O)[C@]1(Cc2ccccc2CN=[N+]=[N-])N=C(c2ccc(OCCCO)cc2)O[C@@H]1c1ccccc1CN=[N+]=[N-]`, 1.11; to `O=C1c2ccccc2[C@](Cc2ccccc2I)(C(=O)NC2CC2)[C@H](c2ccc(CO)cc2)N1Cc1ccccc1`, 0.566.
For `COCCOC(=O)N1C(=O)[C@@]2(c3cc(C#CC4(O)CCCCCC4)ccc31)[C@H](c1ccc(O)cc1)N1[C@H](c3ccccc3)[C@H](c3ccccc3)OC(=O)[C@H]1[C@@H]2C(=O)Nc1nc2ccccc2s1` the value was 1.1; for `C=CCOC(=O)[C@H]1[C@@H]2C(=O)O[C@@H](c3ccccc3)[C@@H](c3ccccc3)N2[C@@H](c2ccc(OCCOC(=O)[C@@H]3C[C@@H]4C(=O)N5CCC[C@H]5C(=O)N4[C@@H]3c3cccc(OCCO)c3)cc2)[C@]12C(=O)Nc1ccccc12`, 1.13; for `C#CCN(CC=C(C)C)[C@H](CO)c1ccccc1`, 0.109.
For `C=C[C@H](COC(C)=O)N(C(=O)OC(C)(C)C)S(=O)(=O)c1ccc(Br)cc1` the value was 0.0585; for `COc1ccc(C(O)C2C=CC3C(=O)N(c4ccccc4)C(=O)C3N2Nc2ccccc2F)cc1OCc1ccccc1` (stereo not given), 0.386.
Consider `CCOC(=O)C1=CCC(c2ccc(C)cc2)N(S(=O)(=O)c2ccc(C)cc2)C1` (stereo not given), for which the composite z-score is 0.234.
In turn, `COCC(=C=CC[C@H](O)c1ccccc1OCCO)C[C@H](O)c1cc(Cl)cc(Cl)c1O` returned a composite z-score of 1.03.
To `COCCOC(=O)N1C(=O)[C@@]2(c3cc(C#CC4=CCCCC4)ccc31)[C@H](C(=O)Nc1nc3ccccc3s1)[C@H]1C(=O)O[C@H](c3ccccc3)[C@H](c3ccccc3)N1[C@@H]2c1ccccc1OCCO` belongs 1.07.
To `CC(C)C[C@@H]1NC(=O)[C@H]2C[C@@H](C(=O)NCCCCCCN)[C@@H](c3ccc(O)cc3)N2C1=O` belongs 0.529; to `COCCCNC(=O)[C@@]1(Cc2ccccc2)N=C(c2ccc(OCCCO)cc2)O[C@H]1c1ccccc1`, 0.6; to `CN(C)C(=O)[C@]1(Cc2ccccc2N=[N+]=[N-])N=C(c2ccc(OCCCO)cc2)O[C@@H]1c1ccccc1`, 0.905.
To `CN1C(=O)C2C=CC(C(O)c3ccccc3)N(Nc3ccccc3)C2C1=O` (stereo not given) belongs -0.557.
Molecule `CCOC(=O)C[C@H]1[C@H](OC(=O)Cc2ccc3c(c2)OCO3)[C@@H](NC(=O)c2ccc(-c3ccccc3)cc2)c2cc(OCCCO)ccc2N1C(=O)Cc1ccc(OC)cc1` came in with a composite z-score of 0.921.
To `O=C1c2ccccc2[C@](Cc2ccccc2I)(C(=O)NC2CC2)[C@H](c2ccc(CO)cc2)N1C1CCCCC1` belongs 1.05; to `C=CCOC(=O)[C@@H]1[C@H]2C(=O)O[C@H](c3ccccc3)[C@H](c3ccccc3)N2[C@H](c2ccc(OCCOC(=O)[C@@H]3C[C@@H]4C(=O)N5CCC[C@H]5C(=O)N4[C@@H]3c3ccc(O)cc3)cc2)[C@@]12C(=O)Nc1ccc(I)cc12`, 0.565.
